The source of these data is PubChem BioAssay (NCI).

Some test systems named below: NCI-H23 lung; NCI-H226 lung; NCI-H322M lung; HOP-62 NSCLC; NCI-H460 lung; HOP-92 NSCLC; NCI-H522 lung; A549/ATCC NSCLC; 786-0 renal; COLO 205 colon; DU-145 prostate; K-562 leukemia; MALME-3M melanoma; MDA-MB-231 breast; RXF 393 renal; SF-268 CNS; SF-295 CNS; SF-539 CNS; UACC-257 melanoma; M14 melanoma.
Experiment in all cases: NCI-60 one-dose screen, 48 h (100 = growth as untreated, 0 = no growth, -100 = all killed)
What all share (settings): 10 µM unless noted

Compounds without any hit were thinned out: in the full panel of roughly 83,000, 20% have a hit.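 Single-concentration screen, 48 h exposure, 96-well plates. Endpoint: percent growth. Below 10 = active.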 Values without a mark were called inactive. Activity calls are given as the source filed them.

In the case of `CCCCCc1ccc(S(=O)(=O)Nc2cc(-c3csc(NC(C)=O)n3)ccc2N2CCN(C)CC2)cc1`, the growth is 65.5% in the assay with NCI-H23 lung; 94.1% with NCI-H226 lung; 73.2% with NCI-H322M lung; 83.3% with HOP-62 NSCLC; -11.4% (active) in the assay with NCI-H460 lung; 36% with HOP-92 NSCLC. Also, the growth in the assay with NCI-H522 lung was 67.3%; with A549/ATCC NSCLC, 55.8%; with 786-0 renal, 56.7%; in the assay on COLO 205 colon, -38.9% (active); in the assay on DU-145 prostate, 75.8%; in the assay with K-562 leukemia it was -32.6% (active). In addition, the growth in the assay with MALME-3M melanoma is -47.1% (active); with MDA-MB-231 breast it was 51.8%; with RXF 393 renal it was 33.3%; with SF-268 CNS, 72%; with SF-295 CNS it was 49.9%; in the assay on SF-539 CNS, 61.6%. The growth in the assay on UACC-257 melanoma is -21.9% (active); in the assay with M14 melanoma, -52.4% (active).
For the compound `CCCCCCCCn1ccc2cc(NC(=O)CN=[N+]=[N-])ccc21`, the growth in the assay on NCI-H23 lung is 102%; with NCI-H226 lung it was 95.4%; in the assay with NCI-H322M lung, 102%; with HOP-62 NSCLC, 114%; in the assay on NCI-H460 lung it was 107%; with HOP-92 NSCLC, 111%. The growth in the assay with NCI-H522 lung was 88.3%; in the assay with A549/ATCC NSCLC, 100%; in the assay on 786-0 renal, 94.1%; in the assay on COLO 205 colon, 118%; in the assay on DU-145 prostate, 108%; in the assay with K-562 leukemia, 93.5%. For the same compound, the growth in the assay on MALME-3M melanoma is 109%; with MDA-MB-231 breast, 101%; in the assay on RXF 393 renal it was 104%; with SF-268 CNS, 97.9%; with SF-295 CNS, 100%; with SF-539 CNS, 106%. Besides, the growth is 103% with UACC-257 melanoma and 109% in the assay on M14 melanoma.
In the case of `Cc1c2ncccc2nc2[nH]c3ccc(OCCN(C)C)cc3c12`, the growth in the assay on NCI-H23 lung was 28.1%; in the assay with NCI-H226 lung it was 32.7%; in the assay with NCI-H322M lung, 13.2%; in the assay on HOP-62 NSCLC, 29.3%; with NCI-H460 lung, 5.49% (active); in the assay on HOP-92 NSCLC it was 30.3%. In addition, the growth was 22.9% with NCI-H522 lung; 5.31% (active) in the assay on A549/ATCC NSCLC; 25.2% with 786-0 renal; 19.1% with COLO 205 colon; 22.2% in the assay on DU-145 prostate; 17% with K-562 leukemia. In addition, the growth with MALME-3M melanoma was 29.3%; in the assay on MDA-MB-231 breast, 30.3%; with RXF 393 renal, 35.3%; in the assay on SF-268 CNS it was 30.8%; with SF-295 CNS, 32%; in the assay with SF-539 CNS, 38.5%. The values for the growth in the assay with UACC-257 melanoma and with M14 melanoma were 46.1% and 19.4%, respectively.
In the case of `COC(=O)c1nc(-c2ccccc2)oc1S(=O)(=O)N1CCCC(C)C1` (stereo not given), the growth was 87.8% in the assay on NCI-H23 lung; 90.6% in the assay on NCI-H226 lung; 90.2% in the assay with NCI-H322M lung; 107% with HOP-62 NSCLC; 102% with NCI-H460 lung; 72.7% in the assay on HOP-92 NSCLC. The growth is 28.6% in the assay with NCI-H522 lung; 96.8% with A549/ATCC NSCLC; 59.1% with 786-0 renal; 67.7% in the assay on COLO 205 colon; 91.3% in the assay with DU-145 prostate; 17.7% in the assay on K-562 leukemia. The growth is 78.2% with MALME-3M melanoma; 76.8% with MDA-MB-231 breast; 78.8% with RXF 393 renal; 85.8% in the assay on SF-268 CNS; 108% with SF-295 CNS; 85% in the assay with SF-539 CNS. For the same compound, the growth in the assay with UACC-257 melanoma was 82.3%; with M14 melanoma, 39.3%.
As to `Cc1c2ccccc2nc2cc3c(cc12)[C@H]1CC[C@]2(C)C(=O)CC[C@H]2[C@@H]1CC3`, the growth in the assay with NCI-H23 lung is 98.5%; in the assay with NCI-H226 lung, 91.8%; with NCI-H322M lung, 98.5%; in the assay with HOP-62 NSCLC, 105%; in the assay with NCI-H460 lung, 97.3%; with HOP-92 NSCLC, 86.9%. For the same compound, the growth with NCI-H522 lung was 81.6%; in the assay with A549/ATCC NSCLC, 86.5%; in the assay with 786-0 renal, 98%; with COLO 205 colon, 109%; in the assay on DU-145 prostate, 106%; with K-562 leukemia, 90.2%. Further, the growth in the assay with MALME-3M melanoma was 108%; in the assay on MDA-MB-231 breast, 91.6%; in the assay on RXF 393 renal, 101%; with SF-268 CNS, 89.5%; with SF-295 CNS, 99.9%; in the assay with SF-539 CNS it was 96.5%. Besides, the growth was 98.3% in the assay with UACC-257 melanoma and 102% with M14 melanoma.
Consider `COc1ccc(NC(=O)c2ccc(Nc3ncnc4c3cnn4-c3cccc(F)c3)cc2)cc1`, for which the growth in the assay on NCI-H23 lung was 103%; in the assay with NCI-H226 lung, 103%; in the assay with NCI-H322M lung, 103%; with HOP-62 NSCLC it was 101%; in the assay on NCI-H460 lung it was 102%; with HOP-92 NSCLC, 96.4%. Further, the growth was 96.9% in the assay with NCI-H522 lung; 101% in the assay on A549/ATCC NSCLC; 104% with 786-0 renal; 109% in the assay on COLO 205 colon; 103% in the assay with DU-145 prostate; 94.8% in the assay on K-562 leukemia. The growth in the assay with MALME-3M melanoma was 92.6%; with MDA-MB-231 breast it was 92%; in the assay with RXF 393 renal it was 90.2%; with SF-268 CNS it was 99.1%; with SF-295 CNS, 98.3%; with SF-539 CNS it was 96.5%. Moreover, the growth in the assay on UACC-257 melanoma is 97.9%; in the assay on M14 melanoma it was 98.4%.
For the compound `c1ccc(-c2nc3ccccc3[nH]2)c(OCCCCCOc2ccccc2-c2nc3ccccc3[nH]2)c1`, the growth was 80.1% with NCI-H23 lung; 85.2% with NCI-H226 lung; 103% with NCI-H322M lung; 124% with HOP-62 NSCLC; 59.6% in the assay with NCI-H460 lung; -21.4% (active) in the assay with HOP-92 NSCLC. The growth in the assay on NCI-H522 lung is 66.1%; in the assay on A549/ATCC NSCLC it was 8.77% (active); in the assay on 786-0 renal, 93%; with COLO 205 colon, 112%; in the assay on DU-145 prostate, 39.9%; with K-562 leukemia, -11.6% (active). In addition, the growth with MALME-3M melanoma is 66.2%; with MDA-MB-231 breast it was 70.5%; in the assay on RXF 393 renal, 81.1%; in the assay with SF-268 CNS, 55.1%; with SF-295 CNS it was 87.3%; in the assay with SF-539 CNS, 7.96% (active). The results for the growth with UACC-257 melanoma and in the assay with M14 melanoma were 71% and 95.1%, respectively.
Take `Clc1ccc2nn3c4ccccc4c(OCCN4CCOCC4)nc3c2c1`: the growth is 87.1% with NCI-H23 lung; 94.6% in the assay on NCI-H226 lung; 84.4% in the assay with NCI-H322M lung; 90.6% in the assay on HOP-62 NSCLC; 99.9% in the assay on NCI-H460 lung; 72.9% in the assay on HOP-92 NSCLC. In addition, the growth is 74.5% in the assay with NCI-H522 lung; 91.8% with A549/ATCC NSCLC; 80.9% in the assay on 786-0 renal; 90% with COLO 205 colon; 98.9% in the assay on DU-145 prostate; 88.2% in the assay with K-562 leukemia. Further, the growth in the assay on MALME-3M melanoma is 134%; in the assay on MDA-MB-231 breast it was 81.4%; in the assay on RXF 393 renal, 79.3%; in the assay with SF-268 CNS it was 91.8%; in the assay with SF-295 CNS, 93.9%; in the assay on SF-539 CNS, 91.6%. Further, the growth with UACC-257 melanoma is 107%; with M14 melanoma, 122%.
